Screening results deposited in PubChem by The Scripps Research Institute Molecular Screening Center.
Most compounds without a hit are left out; they make up all but 3.5% or so of the library.
FBW7 act – FBW7 E3 ligase activators, primary screen, biochemical, AlphaScreen, human; F-box/WD repeat-containing protein 7 (Homo sapiens), Q969H0; AlphaScreen FBW7–phospho-cyclin E peptide binding, activator screen; normalized activity (activation), % at 26.1 µM; hit rate 0.13% among 650,000; AID 1259310, 2017; in the data active means normalized activity above about 1.9%;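 further: purified mutant Fbw7 with reduced substrate affinity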
MITF primary – MITF inhibitors, primary screen, biochemical, AlphaScreen, human. AlphaScreen MITF homodimerization, bead proximity signal. hit rate 0.91% among 650,000. inhibition, % at 2.6 µM. Microphthalmia-associated transcription factor (Homo sapiens), O75030; in the data active means inhibition above about 50%;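 further: 0% = vehicle wells with protein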
Target sequence (O75030 whole entry, looked up): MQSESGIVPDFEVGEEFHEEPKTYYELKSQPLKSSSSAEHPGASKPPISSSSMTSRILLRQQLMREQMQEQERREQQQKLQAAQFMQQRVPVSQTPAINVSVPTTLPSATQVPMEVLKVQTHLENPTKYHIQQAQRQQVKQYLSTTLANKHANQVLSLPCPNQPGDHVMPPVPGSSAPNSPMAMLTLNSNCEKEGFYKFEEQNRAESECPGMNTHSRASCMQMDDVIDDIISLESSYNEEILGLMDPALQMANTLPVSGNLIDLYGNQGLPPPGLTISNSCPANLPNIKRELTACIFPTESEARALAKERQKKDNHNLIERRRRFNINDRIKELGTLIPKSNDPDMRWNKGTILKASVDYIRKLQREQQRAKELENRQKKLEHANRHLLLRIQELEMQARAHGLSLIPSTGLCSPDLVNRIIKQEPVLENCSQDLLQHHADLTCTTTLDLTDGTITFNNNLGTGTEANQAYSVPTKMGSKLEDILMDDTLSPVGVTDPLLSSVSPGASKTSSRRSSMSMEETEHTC
TEAD-YAP block – TEAD-YAP interaction inhibition, primary screen, TEAD-YAP interaction inhibitor project, luminescence, HEK-TIYL cells; AID 1259422, 2018; hit rate 1.4% among 640,000; inhibition, % at 9.12 µM; TEAD-Gal4/YAP UAS-luciferase luminescence; in the data active means inhibition above about 32%;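 further: 0% = median of test compound wells and 100% = reference inhibitor wells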
GPR151 ag – activators of human GPR151, primary screen, cell-based, PathHunter beta-arrestin, luminescence; G-protein coupled receptor 151 (Homo sapiens), Q8TDV0; PathHunter beta-arrestin GPR151 cells; activation, % at 11.2 µM; hit rate 1% among 650,000; AID 1508602, 2020; in the data active means activation above about 4.9%;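 further: 0% = median of compound wells and 100% = cells with positive control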
GPR151 conf act – GPR151 activators, triplicate retest, confirmation, cell-based, PathHunter beta-arrestin, luminescence. activation, % at 11.2 µM. shares compounds with GPR151 ag. GPR151 PathHunter beta-arrestin cells, 90 min; % of EA-reagent control over plate median. 6,700 tested, under 10 active;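 active means mean percent activation across replicates above the confirmation screen cutoff of 4.91%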
GPR119 counter – GPR119 activators in beta-arrestin cells, counter-screen for GPR151 activator project, cell-based, PathHunter beta-arrestin, luminescence, triplicate; activation, % at 11.2 µM; 90 min; 0 = compound-well median, 100 = enzyme-acceptor control; hit rate 0.3% among 6,700; shares compounds with GPR151 ag;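 active means mean percent activation in the counterscreen above 29.09%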;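 further: counterscreen on off-target GPR119 to flag nonselective hits from the GPR151 activator screen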
* = called active by the depositor; nt = no result given.

SMILES	FBW7 act	MITF primary	TEAD-YAP block	GPR151 ag	GPR151 conf act	GPR119 counter
Cc1nnc(SCC(=O)NCCC(c2ccccc2)c2ccccc2)s1	0	-5	4	5.0*	0	0
CCCCSc1nnc2c(n1)OC(C)(C)Nc1ccccc1-2	0	9	4	5.1*	0	3
CC(C)(C)OC(=O)N1CCC[C@H](CNC(=O)c2cccs2)C1	1	12	0	-1	nt	nt
Cc1ccc(-n2c(CNS(C)(=O)=O)nnc2SCc2ccc(F)cc2)cc1	0	13	15	4.9*	1	-1
COc1ccc(-n2cc(C(=O)NC3CCC(C)CC3)c3ccccc3c2=O)cc1 (stereo not given)	0	5	2	5.0*	0	8
CCOC(=O)C1=C(C)NC2=C(C(=O)C(C(=O)OCC)C(c3ccccc3OC)C2)C1c1cc(OC)ccc1OC (stereo not given)	0	4	10	-2	nt	nt
CCOC(=O)c1oc2ccccc2c1NC(=O)C1COc2ccccc2O1 (stereo not given)	0	0	10	5.5*	0	3
Cc1cnc(Nc2ccncn2)nc1NC1CC1	0	-6	3	5.7*	1	0
Clc1ccc(CNC2CCN(Cc3ccccc3)CC2)cc1	0	-11	7	1	nt	nt
COc1cc(/C=N/NC(=O)CCCC(=O)N/N=C/c2ccc(O)c(OC)c2)ccc1O	0	-5	10	5	nt	nt
COc1ccccc1NS(=O)(=O)c1ccc(Cl)c(C(=O)Nc2ccc(Cl)cc2)c1	0	6	9	9.6*	0	-8
COC(=O)Nc1ccc(C(C)(C)C)cc1[N+](=O)[O-]	0	14	-5	-2	nt	nt
Cc1c(C(=O)OC(C)C)sc(NC(=O)c2cc(Cl)ccc2[N+](=O)[O-])c1C(N)=O	0	4	10	-1	nt	nt
O=c1c2cn[nH]c2nc(SCc2cccc([N+](=O)[O-])c2)n1-c1ccc(Cl)cc1	1	9	-4	-1	nt	nt
O=C(O)c1ccc(NS(=O)(=O)c2cc(C(=O)O)ccc2Br)cc1	0	-8	-2	5.6*	0	-4
CCCN(CCC)CCCNC(=O)C(=O)Nc1ccc(I)cc1	0	-1	3	11*	0	0
CC(C)c1ccc(NC(=O)C2C3C=CC4(O3)C2C(=O)N(CCCN2CCN(C)CC2)C4C(=O)NC2CCCCC2)cc1 (stereo not given)	0	-13	-14	0	nt	nt
COc1ccc(C2=NN3C(C2)c2cc(OC)ccc2OC3c2ccc(Cl)cc2)cc1 (stereo not given)	0	-3	-44	-2	nt	nt
Cc1ccc(Cn2c(SCC(=O)C(C)(C)C)nc3ccsc3c2=O)cc1	0	7	-3	5.0*	1	8
Cc1ccc(S(=O)(=O)N2CCOCC2)c(C)c1N1CCCC1=O	0	7	5	-1	nt	nt
CCOC(=O)C(Cc1ccccc1)C(=O)Nc1cccc(Br)c1 (stereo not given)	0	13	-6	1	nt	nt
COc1cccc2cc(-c3csc(Nc4ccc(Cl)cc4)n3)c(=O)oc12	0	-8	1	-1	nt	nt
CC(C)c1ccc(C(=O)Nc2ccc(N(C)C)cc2)cc1	0	7	7	19*	-1	-11
CCc1ccc(-c2cn(-c3ccccc3Br)c(=S)[nH]2)cc1	0	1	-8	1	nt	nt
CC(=O)c1cccc(-c2nc(NCCCN3CCCC3=O)c3ncn(CCN4CCCC4=O)c3n2)c1	0	-7	0	-1	nt	nt
SMILES	FBW7 act	MITF primary	TEAD-YAP block	GPR151 ag	GPR151 conf act	GPR119 counter
CCC1(C2CCN(Cc3ccoc3)CC2)NC(=O)N(CCc2ccc(OC)cc2)C1=O (stereo not given)	0	-17	3	14*	0	7
COc1ccc(C2/C(=C(\O)c3ccccc3)C(=O)C(=O)N2c2nc3ccccc3s2)c(OC)c1 (stereo not given)	0	18	20	0	nt	nt
O=C(COc1ccc(Br)cc1)Nc1ccc(Cl)cn1	0	8	-40	11*	0	14
COc1ccc(C[C@@H]2NC(=O)[C@@H]3C[C@H](NCc4ccc(Cl)s4)CN3C2=O)cc1	0	-7	7	1	nt	nt
CSc1nc(C(=O)N2CCc3nnc(CCNC(=O)C4CCCCC4)n3CC2)cs1	0	8	4	0	nt	nt
CC(=O)Nc1ccc(C(=O)CN2CCOCC2)cc1	1	-1	-4	0	nt	nt
COc1ccc(NC(=O)c2cc(Br)ccc2Cl)cc1N1CCCC1=O	0	10	-14	1	nt	nt
O=C(COc1ccccc1Cl)N1CCCCC1	0	-2	-9	-1	nt	nt
CCOC(=O)c1cc(N2C(=O)C3C4C=CC(CC4)C3C2=O)ccc1Cl (stereo not given)	0	4	8	10*	0	7
O=C(N/N=C/c1c(F)cccc1Cl)c1ccccn1	0	11	-45	-3	nt	nt
CCOC(=O)c1oc2ccccc2c1NC(=O)C1CCCCC1	1	10	-4	0	nt	nt
COc1ccc(O)c(/C=N/NC(=O)C(C)Nc2ccccc2OC)c1 (stereo not given)	0	-10	5	1	nt	nt
c1nnn(CC2CCOCO2)n1 (stereo not given)	0	12	7	15*	0	-5
CCOC(=O)N1CCC(n2c(SCc3ccccc3Cl)nc3ccsc3c2=O)CC1	0	6	6	0	nt	nt
Cc1nnc(SCCCn2c(N3CCOCC3)nc3c2c(=O)[nH]c(=O)n3C)s1	0	-8	-17	6.9*	0	1
CCc1nc(-n2nc(C)cc2N)c2c3c(sc2n1)CCC3	0	-4	-4	-2	nt	nt
CC(=O)C1=C(C)NC(SCC=C(C)C)=C(C#N)C1C1C=CC(Cl)C=C1 (stereo not given)	0	-7	-3	5.4*	1	-13
CN(C)C(=O)NCCn1cnc2c1c(=O)n(C)c(=O)n2C	0	13	3	6.2*	-1	-2
CC(C)NC(=O)c1cnc2scc(-c3ccccc3)n2c1=O	0	3	2	8.5*	2	3
COc1cc([N+](=O)[O-])ccc1NC(=S)NCc1ccco1	0	15	8	-3	nt	nt
Cc1cccc(C(=O)Oc2ccc(/C=N/N=C(N)N)cc2)c1	0	-14	65*	8.5*	-1	-14
